Values joined by “and” are separate entries in the source; they are usually repeats but may differ in a detail not shown here. Equal entries are not always repeated. Records with an inconclusive call do not appear. The source holds several records for some structures; these can differ, active in one and inactive in another. Unmarked numbers belong to inactive results. Active and inactive are the calls of the source. The call rests on the fitted dose curve; in most records, active means well fitted inhibition curve with a large enough effect; inconclusive means small, poorly fitted or top-dose-only effect; inactive means no such curve, though single readings can be large or run the other way.

This is an account of results in PubChem BioAssay AID652283 (National Center for Advancing Translational Sciences (NCATS), 2013).

The test is described as follows: qHTS Assay for Lipid Storage Modulators: COS7 Assay against Probe and Analogs. Particulars: COS7 lipid droplet area, BODIPY imaging, 18 h; cells loaded with 400 µM oleic acid. Summed up:
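COS7 cells treated 17-18 h with compound in 5% FBS medium, 0.2% DMSO and 400 microM oleic acid. Fixed cells stained with BODIPY 493/503 and Hoechst; lipid droplets counted from microscope images by visual review and image segmentation.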
(qHTS replaces the single test concentration by a dilution series.)
In the case of `CCOC(=O)C1CCN(C(=O)C(C)(C)NC(=O)Nc2ccc(CN3CCOCC3)cc2)CC1`, the max response was -3.75%.

`CCOC(=O)C1CCN(C(=O)C2(NC(=O)Nc3ccccc3Cl)CCCCC2)CC1`: the max response is -103%.

`CC(C)(NC(=O)Nc1ccccc1Cl)C(=O)N1CCC(C(=O)O)CC1`: the max response was 21.7%.

`COc1cc(Nc2ncc(F)c(Nc3ccc4c(n3)NC(=O)C(C)(C)O4)n2)cc(OC)c1OC`: the max response was -7.73%.

With `CC(C)Oc1ccc(CCNC(=O)c2cc3sccc3n2Cc2ccccc2)cc1OC(C)C`, the Potency is 1.66 µM (active).

Regarding `O=C(NC1CCCc2c1cnn2-c1ccc(F)cc1F)c1ccc(C(=O)c2ccccc2)cc1` (stereo not given), the max response was 18.1%.

For `CCOc1ccc(CCNC(=O)c2cc3sccc3n2Cc2ccccc2)c(F)c1OCC`, the Potency was 16.6 µM (active).

Consider `CN(C)CC(=O)NC1CCCc2c1cnn2-c1ccc(F)cc1F` (stereo not given), for which the max response is 19.8%.

In the case of `CCOC(=O)C1CCN(C(=O)C(C)(C)NC(=O)Nc2ccc(N)cc2)CC1`, the max response is -5.67%.

In the case of `CCOc1ccc(CCN(C)C(=O)c2cc3sccc3n2Cc2ccccc2)cc1OCC`, the Potency was 11.8 µM (active).

As to `CCOc1ccc(CCNC(=O)c2cnon2)cc1OCC`, the max response was 8.92%.

In the case of `CCN(CC)C(=O)C1CCN(C(=O)C(C)(C)NC(=O)Nc2ccccc2Cl)CC1`, the max response was -9.22%.

Consider `CCOc1ccc(CCNC(=O)CN(C)C)cc1OCC`, for which the max response is -3.2%.

As to `CCOC(=O)C1CCN(C(=O)C(C)(C)NC(=O)Nc2ccc(Oc3ccccc3)cc2)CC1`, the Potency is 6.62 µM (active).

With `CCOc1ccc(CCNC(=O)c2ccccn2)cc1OCC`, the max response is 1.41%.

In the case of `CCOC(=O)C1CCN(C(=O)C(C)(C)NC(=O)Nc2cccc(OC)c2)CC1`, the Potency is 16.6 µM (active).

Consider `CCOC(=O)C1CCN(C(=O)C(C)(C)NC(=O)Nc2ccc(-c3ccccc3)cc2)CC1`, for which the Potency is 10.5 µM (active).

As to `O=C(Nc1cccc2nn(-c3ccc(F)cc3)cc12)c1ccccn1`, the max response is 9.12%.

`CCOc1ccc(CCNC(=O)c2csc(Br)n2)cc1OCC`: the max response was -17.2%.

As for `CC(C)(C)OC(=O)N1CCCCC1C(=O)NC1CCCc2c1cnn2-c1ccc(F)cc1F` (stereo not given), the max response was 7.96%.

For `O=C(NC1CCCc2c1cnn2-c1ccc(O)cc1)c1ccccn1` (stereo not given), the Potency is 10.5 µM (active).

In the case of `CC(C)(C)OC(=O)NCCOCCOCCOc1ccc(-n2ncc3c2CCCC3NC(=O)c2ccccn2)cc1` (stereo not given), the Potency was 18.7 µM (active).

Regarding `CCOC(=O)C1CCN(C(=O)CNC(=O)Nc2ccccc2Cl)CC1`, the max response was 11.1%.

As for `O=C(NC1CCCc2c1cnn2-c1ccc(F)cc1F)c1cnccn1` (stereo not given), the max response is -14.9%.

`O=C(NCCc1ccc2c(c1)OCO2)c1cc2sccc2n1Cc1ccccc1`: the max response is 19.6%.

Regarding `CCOc1ccc(CCNC(=O)c2cc3sccc3n2Cc2ccc(Cl)c(F)c2)cc1OCC`, the Potency was 0.296 µM (active).

As for `CCn1c(C(=O)NCCc2ccc(OC)c(OC)c2)cc2sccc21`, the max response is 3.82%.

Turning to `O=C(NC1CCCc2c1cnn2-c1ccc(F)cc1F)c1ccccn1` (stereo not given), the Potency is 16.6 µM (active) and 14.8 µM (active); the max response is 16%.

In the case of `CCOc1ccc(CCNC(=O)C2COc3ccccc3O2)cc1OCC` (stereo not given), the Potency is 18.7 µM (active).

Take `CCOc1ccc(CCNC(=O)Cc2ccccc2)cc1OCC`: the max response was -10.6%.

Consider `CCOc1ccc(CCNC(=O)c2cc3sccc3n2Cc2ccccc2)cc1OCC`, for which the Potency was 0.935 µM (active).

As to `CCOc1ccc(CCNC(=O)C2=C(C)OCCO2)cc1OCC`, the max response is 10.4%.

Turning to `COc1ccc(-n2ncc3c2CCCC3NC(=O)c2ccccn2)cc1` (stereo not given), the Potency is 4.69 µM (active).

Regarding `CC(NCc1ccc2c(c1)nc(NC(=O)c1ccc(-c3cn[nH]c3)s1)n2CC(C)(C)O)C(C)(C)C` (stereo not given), the Potency is 4.69 µM (active).
